# The supplement of paper PMC10849652
# Targets with a hit are over-represented here; the source holds about 8,800 in all. About 0.5% of all pairs of compound and target were hits. A number with no mark means an inactive call.
# Experiments:
# Test in all cases: log2 fold change, soluble protein after heating vs DMSO (PISA); higher = thermal stabilisation; K562 lysate, 10 uM; active = over 0.2 and 3.5 SD of the protein, either way, in both replicates (recomputed)
# lapatinib = compound: CS(=O)(=O)CCNCc1ccc(-c2ccc3ncnc(Nc4ccc(OCc5cccc(F)c5)c(Cl)c4)c3c2)o1 [lapatinib]
# Summary of the method: (§1)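 Dounce homogenisation of K562 pellets in PBS pH 7.4 with 1 mM MgCl2 produced a crude extract, used at 1 mg/mL protein. Exposure to 10 μM compound lasted 30 min, and aliquots were then heated for 3 min across 48°C-58°C, pooled and brought to 0.5% NP-40 at 4°C. The supernatant after 21,000xg for 90 min was quantified by TMTpro 16plex LC-MS/MS with channel sums equalised. Duplicate values are given as log-two fold change in thermal stability relative to solvent controls.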
# pictilisib = compound: CS(=O)(=O)N1CCN(Cc2cc3nc(-c4cccc5[nH]ncc45)nc(N4CCOCC4)c3s2)CC1 [pictilisib]
# Summary of the method: as §1
# crizotinib = compound: C[C@@H](Oc1cc(-c2cnn(C3CCNCC3)c2)cnc1N)c1c(Cl)ccc(F)c1Cl [crizotinib]
# Summary of the method: as §1
# [1] = compound: C[C@H](C1=CC=C(C=C1)C(=O)NC2=C3C=CNC3=NC=C2)N
# Summary of the method: as §1
# duvelisib = compound: C[C@H](Nc1ncnc2nc[nH]c12)c1cc2cccc(Cl)c2c(=O)n1-c1ccccc1 [duvelisib]
# Summary of the method: as §1
# gandotinib = compound: Cc1cc(Nc2cc(CN3CCOCC3)c3nc(C)c(Cc4ccc(Cl)cc4F)n3n2)n[nH]1 [gandotinib]
# Summary of the method: as §1
# tozasertib = compound: Cc1cc(Nc2cc(N3CCN(C)CC3)nc(Sc3ccc(NC(=O)C4CC4)cc3)n2)n[nH]1 [tozasertib]
# Summary of the method: as §1
# doramapimod = compound: Cc1ccc(-n2nc(C(C)(C)C)cc2NC(=O)Nc2ccc(OCCN3CCOCC3)c3ccccc23)cc1 [doramapimod]
# Summary of the method: as §1
# bafetinib = compound: Cc1ccc(NC(=O)c2ccc(CN3CC[C@H](N(C)C)C3)c(C(F)(F)F)c2)cc1Nc1nccc(-c2cncnc2)n1 [bafetinib]
# Summary of the method: as §1
# [2] = compound: Cc1cccc(CC(=O)N2CCc3c2ccc(-c2cn(C)c4ncnc(N)c24)c3F)n1
# Summary of the method: as §1
# UniProt Q14644, sequence (Q14644 whole entry, looked up): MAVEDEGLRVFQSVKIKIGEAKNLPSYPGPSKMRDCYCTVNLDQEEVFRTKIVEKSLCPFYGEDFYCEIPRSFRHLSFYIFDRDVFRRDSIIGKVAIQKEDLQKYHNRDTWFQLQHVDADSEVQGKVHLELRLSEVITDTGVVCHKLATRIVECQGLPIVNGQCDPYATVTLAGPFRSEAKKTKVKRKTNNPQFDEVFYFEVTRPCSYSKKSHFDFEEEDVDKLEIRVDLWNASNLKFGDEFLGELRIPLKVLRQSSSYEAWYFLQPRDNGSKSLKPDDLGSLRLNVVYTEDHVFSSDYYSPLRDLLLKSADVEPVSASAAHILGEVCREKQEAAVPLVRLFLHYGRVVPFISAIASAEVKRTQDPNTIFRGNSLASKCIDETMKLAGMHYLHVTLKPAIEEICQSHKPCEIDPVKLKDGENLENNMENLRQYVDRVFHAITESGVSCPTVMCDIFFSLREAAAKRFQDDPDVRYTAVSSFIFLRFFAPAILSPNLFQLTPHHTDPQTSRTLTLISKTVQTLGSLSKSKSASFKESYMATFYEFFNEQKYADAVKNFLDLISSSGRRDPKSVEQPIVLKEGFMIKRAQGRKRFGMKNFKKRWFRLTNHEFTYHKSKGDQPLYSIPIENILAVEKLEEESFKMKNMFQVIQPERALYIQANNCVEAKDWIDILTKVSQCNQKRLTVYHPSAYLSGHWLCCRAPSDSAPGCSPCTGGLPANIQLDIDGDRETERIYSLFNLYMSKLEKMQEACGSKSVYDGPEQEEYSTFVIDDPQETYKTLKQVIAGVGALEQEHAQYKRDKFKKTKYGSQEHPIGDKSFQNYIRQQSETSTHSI
# UniProt Q9BTD8, sequence (Q9BTD8 whole entry, looked up): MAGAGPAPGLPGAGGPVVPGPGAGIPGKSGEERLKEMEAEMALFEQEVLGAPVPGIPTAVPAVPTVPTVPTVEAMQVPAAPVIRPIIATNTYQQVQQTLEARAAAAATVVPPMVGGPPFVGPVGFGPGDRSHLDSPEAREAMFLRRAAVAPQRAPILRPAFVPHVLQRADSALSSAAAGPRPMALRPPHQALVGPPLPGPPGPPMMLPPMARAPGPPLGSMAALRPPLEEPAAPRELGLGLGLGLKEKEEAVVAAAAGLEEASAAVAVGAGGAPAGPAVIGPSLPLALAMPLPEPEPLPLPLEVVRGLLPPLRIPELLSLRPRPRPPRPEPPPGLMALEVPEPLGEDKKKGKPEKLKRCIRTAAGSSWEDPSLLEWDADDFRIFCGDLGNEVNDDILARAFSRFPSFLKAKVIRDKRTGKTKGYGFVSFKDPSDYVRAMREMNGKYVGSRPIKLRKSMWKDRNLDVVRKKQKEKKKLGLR
# UniProt Q02094, sequence (Q02094 whole entry, looked up): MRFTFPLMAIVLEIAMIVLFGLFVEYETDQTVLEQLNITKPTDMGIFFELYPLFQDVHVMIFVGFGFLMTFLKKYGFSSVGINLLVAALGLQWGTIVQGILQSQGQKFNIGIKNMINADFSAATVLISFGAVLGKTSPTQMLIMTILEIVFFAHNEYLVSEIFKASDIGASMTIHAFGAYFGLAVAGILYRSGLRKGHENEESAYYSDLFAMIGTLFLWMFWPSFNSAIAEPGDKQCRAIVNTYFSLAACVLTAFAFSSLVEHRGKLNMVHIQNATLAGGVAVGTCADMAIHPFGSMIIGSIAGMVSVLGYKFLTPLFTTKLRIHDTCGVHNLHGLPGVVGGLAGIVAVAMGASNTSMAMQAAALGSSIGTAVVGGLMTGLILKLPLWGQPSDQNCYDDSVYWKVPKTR
# UniProt Q9HBH5, sequence (Q9HBH5 whole entry, looked up): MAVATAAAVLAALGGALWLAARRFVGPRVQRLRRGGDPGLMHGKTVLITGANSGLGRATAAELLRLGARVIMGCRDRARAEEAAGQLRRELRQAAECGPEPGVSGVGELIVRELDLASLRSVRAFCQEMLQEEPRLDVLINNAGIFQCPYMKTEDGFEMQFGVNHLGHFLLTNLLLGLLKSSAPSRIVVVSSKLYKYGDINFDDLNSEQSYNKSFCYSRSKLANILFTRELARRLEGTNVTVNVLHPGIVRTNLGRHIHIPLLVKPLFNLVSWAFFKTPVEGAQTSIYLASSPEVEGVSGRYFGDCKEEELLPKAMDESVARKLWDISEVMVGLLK
# UniProt O15541, sequence (O15541 whole entry, looked up): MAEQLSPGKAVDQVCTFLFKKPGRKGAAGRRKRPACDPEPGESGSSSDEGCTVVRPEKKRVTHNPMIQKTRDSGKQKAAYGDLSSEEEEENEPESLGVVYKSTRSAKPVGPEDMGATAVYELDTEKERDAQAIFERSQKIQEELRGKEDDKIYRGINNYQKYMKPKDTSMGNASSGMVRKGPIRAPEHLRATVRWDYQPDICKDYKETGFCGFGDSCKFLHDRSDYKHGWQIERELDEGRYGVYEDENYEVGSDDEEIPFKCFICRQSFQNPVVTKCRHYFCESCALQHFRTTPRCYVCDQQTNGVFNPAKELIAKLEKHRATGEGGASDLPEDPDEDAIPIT
# UniProt Q6GYQ0, sequence (Q6GYQ0 whole entry, looked up): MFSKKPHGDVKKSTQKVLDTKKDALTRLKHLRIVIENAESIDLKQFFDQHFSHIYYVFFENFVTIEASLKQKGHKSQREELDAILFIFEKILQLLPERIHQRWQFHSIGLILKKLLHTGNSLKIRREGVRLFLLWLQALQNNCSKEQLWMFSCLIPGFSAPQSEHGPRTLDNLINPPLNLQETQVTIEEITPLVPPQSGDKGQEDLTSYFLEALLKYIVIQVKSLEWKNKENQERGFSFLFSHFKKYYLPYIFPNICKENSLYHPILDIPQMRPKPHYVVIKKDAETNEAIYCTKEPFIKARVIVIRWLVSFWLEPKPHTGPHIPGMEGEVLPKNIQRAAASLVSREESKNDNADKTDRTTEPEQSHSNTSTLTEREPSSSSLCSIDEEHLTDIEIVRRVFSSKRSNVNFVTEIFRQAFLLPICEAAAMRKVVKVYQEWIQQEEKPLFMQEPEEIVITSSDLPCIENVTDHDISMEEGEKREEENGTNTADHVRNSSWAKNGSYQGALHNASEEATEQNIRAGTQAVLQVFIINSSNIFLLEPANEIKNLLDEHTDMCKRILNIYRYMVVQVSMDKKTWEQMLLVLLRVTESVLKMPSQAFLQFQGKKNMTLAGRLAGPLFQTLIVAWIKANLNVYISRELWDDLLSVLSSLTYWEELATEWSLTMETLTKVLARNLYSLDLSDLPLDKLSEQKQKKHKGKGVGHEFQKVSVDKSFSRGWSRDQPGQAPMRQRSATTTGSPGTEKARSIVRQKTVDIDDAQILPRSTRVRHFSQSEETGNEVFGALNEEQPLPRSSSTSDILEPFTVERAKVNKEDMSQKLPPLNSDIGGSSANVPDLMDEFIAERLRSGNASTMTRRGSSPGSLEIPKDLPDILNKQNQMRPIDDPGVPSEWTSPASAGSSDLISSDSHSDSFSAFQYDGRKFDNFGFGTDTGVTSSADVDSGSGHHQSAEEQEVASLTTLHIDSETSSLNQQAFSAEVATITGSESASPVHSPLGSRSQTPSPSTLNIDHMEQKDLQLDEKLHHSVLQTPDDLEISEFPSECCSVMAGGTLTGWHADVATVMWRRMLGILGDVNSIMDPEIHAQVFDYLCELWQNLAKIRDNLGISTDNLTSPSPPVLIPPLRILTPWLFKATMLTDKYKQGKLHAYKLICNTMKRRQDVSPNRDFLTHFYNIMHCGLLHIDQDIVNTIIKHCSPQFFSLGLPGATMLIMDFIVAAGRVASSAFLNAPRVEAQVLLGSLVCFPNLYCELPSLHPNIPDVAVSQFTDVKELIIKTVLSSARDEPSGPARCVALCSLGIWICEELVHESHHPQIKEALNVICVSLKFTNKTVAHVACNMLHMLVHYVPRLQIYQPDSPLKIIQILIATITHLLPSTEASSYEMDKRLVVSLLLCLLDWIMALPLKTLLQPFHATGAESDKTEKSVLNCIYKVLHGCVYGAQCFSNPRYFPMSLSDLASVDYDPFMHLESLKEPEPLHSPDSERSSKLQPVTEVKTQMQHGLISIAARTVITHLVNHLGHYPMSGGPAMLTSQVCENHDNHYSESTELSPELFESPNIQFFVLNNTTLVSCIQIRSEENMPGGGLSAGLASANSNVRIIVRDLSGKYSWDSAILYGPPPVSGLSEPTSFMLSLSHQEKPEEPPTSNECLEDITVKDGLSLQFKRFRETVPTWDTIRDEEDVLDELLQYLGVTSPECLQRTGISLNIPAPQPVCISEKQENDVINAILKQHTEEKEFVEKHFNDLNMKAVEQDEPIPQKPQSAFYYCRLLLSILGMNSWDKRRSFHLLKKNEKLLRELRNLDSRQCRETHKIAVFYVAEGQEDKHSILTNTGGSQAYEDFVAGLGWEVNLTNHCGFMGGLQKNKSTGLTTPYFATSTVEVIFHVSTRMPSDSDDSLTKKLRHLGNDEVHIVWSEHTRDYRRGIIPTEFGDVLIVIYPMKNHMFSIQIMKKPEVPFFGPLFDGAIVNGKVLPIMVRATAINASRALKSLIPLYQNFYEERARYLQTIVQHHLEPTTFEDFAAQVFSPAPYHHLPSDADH
# UniProt Q15404, sequence (Q15404 whole entry, looked up): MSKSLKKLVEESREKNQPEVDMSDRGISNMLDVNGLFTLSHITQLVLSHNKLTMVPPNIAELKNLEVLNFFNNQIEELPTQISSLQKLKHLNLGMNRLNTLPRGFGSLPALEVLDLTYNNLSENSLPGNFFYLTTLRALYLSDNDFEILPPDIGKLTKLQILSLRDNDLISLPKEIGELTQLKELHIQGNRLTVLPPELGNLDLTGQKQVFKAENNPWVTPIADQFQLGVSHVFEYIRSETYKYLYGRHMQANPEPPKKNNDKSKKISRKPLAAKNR
# UniProt P61586, sequence (P61586 whole entry, looked up): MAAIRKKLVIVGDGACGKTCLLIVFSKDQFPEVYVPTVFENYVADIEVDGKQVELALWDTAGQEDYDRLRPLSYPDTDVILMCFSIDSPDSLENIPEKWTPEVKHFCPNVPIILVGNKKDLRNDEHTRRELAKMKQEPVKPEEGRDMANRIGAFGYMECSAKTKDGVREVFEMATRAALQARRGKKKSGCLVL
Target,log2 fold change (lapatinib),log2 fold change (pictilisib),log2 fold change (crizotinib),log2 fold change [1],log2 fold change (duvelisib),log2 fold change (gandotinib),log2 fold change (tozasertib),log2 fold change (doramapimod),log2 fold change (bafetinib),log2 fold change [2]
RHAG (UniProt Q02094),-0.046,-0.002,-0.038,-0.381 (active),0.113,0.07,0.05,0.032,0.004,0.184
RELN (UniProt P78509),0.047,0.047,-0.022,-0.104,0.002,0.057,-0.002,-0.044,-0.042,0.08
RASA3 (UniProt Q14644),0.08,-0.044,-0.061,-0.049,0.103,-0.026,-0.017,-0.005,-0.198,0.005
RAB3IL1 (UniProt Q8TBN0),-0.002,-0.034,-0.023,0,-0.003,-0.014,-0.004,-0.012,0.006,-0.02
RMC1 (UniProt Q96DM3),-0.036,-0.011,-0.013,-0.029,0.024,-0.051,-0.056,0.012,-0.062,0.035
RPS6KA3 (UniProt P51812),-0.089,0.223,-0.012,-0.037,-0.016,0.156,0.363,-0.057,-0.077,-0.083
RNF123 (UniProt Q5XPI4),-0.013,-0.029,-0.015,-0.04,-0.068,-0.122,0.029,0.039,-0.002,0.011
RABEPK (UniProt Q7Z6M1),0.003,-0.016,-0.008,-0.069,0.018,0.007,-0.033,0.005,0.024,0.04
RPS29 (UniProt P62273),-0.024,0.03,0.054,0.793 (active),-0.02,-0.202,-0.128,-0.105,0.205,-0.315
RDH14 (UniProt Q9HBH5),0.082,-0.028,0.009,-0.191,0.002,0.176,0.043,0,-0.005,0.198
RCOR3 isoform 3 (UniProt Q9P2K3),0.016,0.023,0.011,0.014,-0.029,-0.024,0.009,-0.048,-0.035,0.004
RSU1 (UniProt Q15404),0.001,0.045,0.07,0.329 (active),0.007,-0.116,0.015,-0.045,0.039,-0.135
RBM42 (UniProt Q9BTD8),0.05,0.049,0.01,0.026,-0.032,0.04,-0.001,0.216 (active),0.083,-0.01
RANBP2 (UniProt P49792),0.002,-0.001,-0.01,-0.009,-0.014,-0.069,0.001,-0.002,-0.02,0.06
"RNASEH2B, A0A1B0GUE7",-0.128,–,–,–,–,–,–,–,–,–
RAB27A (UniProt P51159),0.013,-0.008,0.026,0.563 (active),-0.009,-0.081,0.024,-0.034,0.038,-0.054
RANBP6 (UniProt O60518),-0.007,-0.005,-0.125,-0.067,0.019,-0.01,0.012,0.039,0.016,0.148
RNF40 (UniProt O75150),-0.019,-0.005,-0.01,-0.011,-0.001,-0.048,-0.002,0.002,0.01,0.03
RPL8 (UniProt P62917),-0.005,0.01,0.059,0.147,0.008,-0.072,0.033,-0.038,0.071,-0.051
RAD54L2 (UniProt Q9Y4B4),-0.209,-0.018,-0.037,-0.174,0.026,-0.163,-0.166,-0.02,-0.095,0.067
RPL37A (UniProt P61513),-0.012,-0.01,-0.011,0.312 (active),-0.088,-0.131,-0.087,-0.044,0.02,-0.2
SERINC3 (UniProt Q13530),-0.052,-0.028,-0.07,-0.38 (active),-0.001,0.16,-0.012,0.03,-0.014,0.075
RPL28 (UniProt P46779),0.01,0.047,0.043,0.234,0.018,-0.098,-0.018,-0.046,0.056,-0.059
RFC4 (UniProt P35249),-0.01,-0.004,-0.027,-0.065,0.01,-0.028,-0.027,0.035,-0.018,0.041
RNF113A (UniProt O15541),0.012,0.021,0.024,-0.072,-0.009,0.068,0.002,0.016,0,0.034
RINT1 (UniProt Q6NUQ1),-0.069,-0.065,-0.06,-0.058,0.046,-0.039,0.025,0.069,-0.058,0.132
RBM4 (UniProt Q9BWF3),-0.015,-0.01,0.018,0.183,-0.003,-0.097,0.075,-0.109,-0.02,-0.069
RAB3IL1 (UniProt E9PK89),-0.025,0.063,0.039,0.045,-0.036,0.006,0.059,-0.117,-0.094,0.057
RALGAPA1 isoform 6 (UniProt Q6GYQ0),-0.075,-0.157,0.036,-0.28 (active),0.074,0.257,-0.006,0.062,-0.026,0.321
RHOA (UniProt P61586),0.009,0.314,0.035,0.345 (active),-0.023,-0.058,-0.092,-0.036,0.08,-0.138
